High-throughput results: PubChem, National Center for Advancing Translational Sciences (NCATS)
TGFb SMAD3 inh = qHTS for Inhibitors of TGF-b. AID 588855, 2011. 410,000 tested, 1.2% active. Potency, µM (doses to about 46.1 µM), for inactives: top-dose activity, negative = inhibition, hits mostly inhibitors. HepG2 CAGA-GFP TGF-b/SMAD3 reporter, GFP fluorescence, 18 h; TGF-beta stimulated, 500 pg/mL final; further: on the % scale 0 is the no-effect control and ±100 the full control effect; nearly all actives have a fitted effect of over 65% in size
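First, reporter cells (HEPG2 CAGA-GFP) rested 2 h at 37 degrees C. Next, compounds were pinned in and TGF-beta added to 500 pg/mL final. After 18 h, GFP was imaged per cell and summed per well.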
HepG2 tox = qHTS for Inhibitors of TGF-b: Cytotox Counterscreen; HepG2 CAGA-GFP viability, ATP luminescence, 18 h; Potency, µM (titrated, usually from 46.1 µM), for the others: at the top dose activity change, negative = cytotoxicity, hits mostly cytotoxic; 410,000 tested, 0.76% active
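CellTiter-Glo luminescence gave cytotoxicity after 18 hours at 37 degrees C. The cells were HepG2 CAGA-GFP in 1% FBS DMEM, stimulated with 500 pg/mL TGF-beta after compound addition. %Activity was normalised to no-cell wells (complete cell-killing) and DMSO (no toxicity), and curves were fitted and classified.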
ATXN2 expr inh = Primary qHTS for Inhibitors of ATXN expression; HEK-293 ATXN2-luciferase reporter, luminescence, 24 h; Potency, µM (doses to about 57 µM), inactives show at the top dose activity change, negative = inhibition, most hits filed as inhibitors; 360,000 tested, 0.72% active; AID 1745845, 2022; further: on the % scale 0 is the no-effect control and ±100 the full control effect; nearly all actives have a fitted effect of over 55% in size
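qHTS (up to 57 uM final) was run with 24 h compound exposure of reporter cells at 37 °C. Each well was multiplexed: SteadyGlo luminescence measured ATXN2-luciferase expression after a fluorogenic Gly-Phe-AFC viability readout (25 uM final).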
ALOX12 inh = Primary qHTS assay for inhibitors of human arachidonate 12S-lipoxygenase (ALOX12): Round 2; Polyunsaturated fatty acid lipoxygenase ALOX12 (Homo sapiens), P18054; purified 12hLO, xylenol orange hydroperoxide absorbance; Potency, µM (highest dose often 108 µM), for inactives: at the top dose activity change, negative = inhibition, usual class: inhibitors; 580,000 tested, 1.1% active; AID 1671190, 2021; further: on the % scale 0 is the no-effect control and ±100 the full control effect
Target sequence (P18054 whole entry, looked up): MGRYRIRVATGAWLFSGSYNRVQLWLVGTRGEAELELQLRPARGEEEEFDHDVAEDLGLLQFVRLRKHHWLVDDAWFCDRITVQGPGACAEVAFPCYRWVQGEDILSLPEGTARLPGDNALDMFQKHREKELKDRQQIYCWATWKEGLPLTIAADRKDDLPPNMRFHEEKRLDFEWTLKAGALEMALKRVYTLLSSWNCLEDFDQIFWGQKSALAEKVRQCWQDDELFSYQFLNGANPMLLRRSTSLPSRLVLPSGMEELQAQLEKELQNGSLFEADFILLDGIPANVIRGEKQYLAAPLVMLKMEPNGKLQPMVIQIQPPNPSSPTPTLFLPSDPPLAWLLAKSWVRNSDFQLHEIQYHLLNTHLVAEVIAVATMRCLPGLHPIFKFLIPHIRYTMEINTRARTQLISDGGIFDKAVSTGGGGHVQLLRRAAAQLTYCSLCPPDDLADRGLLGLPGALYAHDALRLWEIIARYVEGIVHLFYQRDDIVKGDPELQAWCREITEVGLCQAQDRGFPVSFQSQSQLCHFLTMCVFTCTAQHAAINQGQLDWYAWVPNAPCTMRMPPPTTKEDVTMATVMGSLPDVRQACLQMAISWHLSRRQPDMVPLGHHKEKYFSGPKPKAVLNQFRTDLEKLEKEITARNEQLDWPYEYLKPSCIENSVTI
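Purified human 12hLO (150 nM final) in 25 mM Hepes, 0.01% Triton X-100, pH 7.0 was preincubated 15 min at room temperature with compound. Then 40 uM arachidonic acid was added, 30 min. Hydroperoxide was read by Fe-XO absorbance ratio 573/405 nm.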
ATXN viability = Viability Counterscreen for Primary qHTS for Inhibitors of ATXN expression | 400,000 tested, 0.49% active | Potency, µM (titrated, usually from 56.7 µM), hits mostly cytotoxic | S2 cells (HEK-293 line with an ATXN2-luciferase reporter) viability, CellTiter-Fluor protease fluorescence, 24 h; further: nearly all actives have a fitted effect of over 40% in size
Starred values were filed as active, the others as inactive; i = inactive; ? = inconclusive; / = no result shown; ! = a repeat was not active; [ ] = remark or other dose. Rows were chosen to be rich in hits. Some 2.7% of all compounds tested hit in one or more screens of this group. The call rests on the fitted dose curve; in most records, active means well fitted curve in the direction sought with a large enough effect; inconclusive means small, poorly fitted or top-dose-only effect, or another doubt; inactive means no such curve, though single readings can be large; an effect the other way counts as inactive or inconclusive. Potency means the concentration at half of the fitted maximal effect.

SMILES | TGFb SMAD3 inh | HepG2 tox | ATXN2 expr inh | ALOX12 inh | ATXN viability
Cc1c(C)c2ccc(OCC(=O)OC(C)(C)C)c(C)c2oc1=O | / | / | / | 26% | /
O=C(CCl)N(CCc1ccccc1)CCc1ccccc1 | ? | 18µM* | ? | ? | ?
Cc1cccc(-n2nnnc2C2(N3CCCC3)CCCC2)c1 | / | / | / | -4% | /
O=C(c1cc2ccccc2oc1=O)N1CCCc2ccccc21 | / | / | / | 0% | /
Cc1ccnc(Nc2nc(-c3ccc(O)c(O)c3)cs2)c1 | 14µM* | -41% | 26% | 0% | ?
Cn1c(=O)[nH]c(=O)c2c1nc([N+](=O)[O-])n2Cc1ccccc1 | 5µM* | 5µM* | ? | 167% | 6µM*
O=C(NCc1cc(C(F)(F)F)ccc1Cl)c1cccc2c1C(=O)c1ccc(N3CCCCC3)cc1S2(=O)=O | 7% | -1% | -2% | ? | i
NC(=O)c1ccccc1OCC(=O)N1CC(CNC(=O)Nc2ccccc2)C2(C1)CN(c1ccccc1)C2 (centres undefined) | / | / | / | -4% | /
Cc1ccc(C(=O)N2CCC3(CC2)NC(=O)N(c2ccccc2Cl)N3)cc1C | / | / | / | 1.3µM* | /
Cc1ccnc(Nc2nc(-c3ccc(O)cc3)cs2)c1 | -25% | -30% | 47% | ? | i
Cc1nc(-c2ccc(C(F)(F)F)cc2)sc1C(=O)NN | -18% | -15% | 16µM* | i | i
O=C(NCCc1c[nH]c2ccc(Cl)cc12)c1ccccc1Br | / | / | / | -29% | /
COc1cc2ncnc(Nc3cccc(Br)c3)c2cc1OC | / | / | -27% | ? | /
COc1cccc(NC(=O)CNC(=O)c2ccccc2)c1 | 12% | 0% | 34% | 0% | i
Cc1ccc(-n2ncc3c(N4CCCC4)ncnc32)c(C)c1 | 5% | -12% | / | -1% | /
O=C(Cn1nc2c(cc1=O)CCCC2)NC1CC1 | / | / | / | 37% | /
CCN1CCN(Cc2ccc(NC(=O)c3cc(NC(=O)c4cncc(-c5cccs5)c4)cc(OC)c3)cc2C(F)(F)F)CC1 | 14µM* | 14µM*! | 25µM*! | ? | 35µM*
O=C(/C=C/c1ccc(O)c(O)c1)OCCc1ccccc1 | -2% | -42% | -8% | 11µM*! | ?
COc1ccc([N+](=O)[O-])cc1NC(=S)NC(NC(=O)C(c1ccccc1)c1ccccc1)C(Cl)(Cl)Cl (centres undefined) | 4.5µM* | -29% | 22µM* | 24% | ?
O=C(c1cccc(OC2CN(Cc3cccc(F)c3F)C2)c1)N1CCOCC1 | / | / | / | 18% | /
Cc1ccc2nc(-c3cc(NC(=O)c4cccc(Cl)c4)ccc3O)oc2c1 | / | / | / | 27% | /
CN(/C=C/C(=O)/C=C/N(C)c1ccccc1)c1ccccc1 | / | / | / | 16µM* | /
N#C/C(=C/c1ccc(O)c(O)c1)c1nc2ccccc2[nH]1 | 72% | -30% | / | 7.9µM* | i
CCN1C[C@@H]2[C@@H]3C(=O)N(Cc4ccccc4)C(=O)[C@@H]3[C@](Cc3ccccc3)(C1=O)N2C(=O)c1ccc(C(C)(C)C)cc1 | 1% | 1% | ? | -16% | 32µM*
COc1ccccc1-c1cc(C(F)(F)F)nc(S(=O)(=O)CCCC(=O)O)n1 | 18µM* | -46% | ? | 18% | ?
CN(C)c1nccc(N(Cc2ccccc2)Cc2ccccc2)c1C#N | ? | 1% | 32% | 3.2µM* | i
CSc1ccc(/C=N\Nc2nncn2N)cc1 | ? | -144% | / | ? | ?
Cc1cc(C)cc(OCC(=O)N2N=C(C(F)(F)F)CC2(O)C(C)(C)C)c1 (centres undefined) | ? | 18µM* | ? | ? | i
COCCCNC(=O)c1cc(-c2ccccc2)nc2ccc(C)cc12 | / | / | / | -10% | /
CC(Oc1ccc(Cl)cc1)C(=O)OCc1nc(N)nc(N)n1 (centres undefined) | / | / | / | 3% | /
